HT1080 IDH1KD tx = HT-1080 IDH1 knockdown cell toxicity (counter line) | HT-1080 IDH1 knockdown viability, ATP luminescence, 48 h | Potency, µM (highest dose often 46.1 µM), without a hit: at the highest dose activity, negative = toxicity, usual class: cytotoxic | actives 2% (n = 360,000) | AID 686971;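 further: potency means the concentration at half of the fitted maximal effect; 0% = DMSO wells and -100% = cell-free medium wells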
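After a 2 h attachment period, IDH1KD HT-1080 cells took pin-transferred compound for 48 h at 37 °C; ATP-based luminescence after 10 min room-temperature reagent incubation reported viability.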
uPA surface inh = inhibitors of cell surface uPA generation; actives 0.31% (n = 330,000); Potency, µM (series often up to 38.3 µM), inactives show at the highest dose activity change, negative = inhibition, usual class: inhibitors; cell surface uPA generation assay, qHTS; active means well fitted inhibition curve with a large enough effect; inconclusive means small, poorly fitted or top-dose-only effect; inactive means no such curve, though single readings can be large or run the other way; tested in mouse RAW 264.7 cells; further: potency means the concentration at half of the fitted maximal effect; nearly all actives have a fitted effect of over 55% in size
TDP1 cell CPT = growth inhibition of DT40 Tdp1-/-;hTDP1 cells with camptothecin (screen for TDP1 inhibitors) | chicken DT40 Tdp1-/-;hTDP1 cells + 20 nM CPT, ATP luminescence, 48 h | Potency, µM (doses to about 46.2 µM), without a hit: top-dose activity change, negative = growth inhibition, hits mostly inhibitors | actives 12% (n = 420,000) | AID 686979; further: potency means the concentration at half of the fitted maximal effect; nearly all actives have a fitted effect of over 55% in size
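Chicken DT40 Tdp1-/- cells complemented with human TDP1, 400 cells/well, exposed to compounds plus 20 nM camptothecin for at least 48 h at 37 C; viability read as ATP content by CellTiter-Glo luminescence.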
TDP1 cell noCPT = qHTS for Inhibitors of human tyrosyl-DNA phosphodiesterase 1 (TDP1): qHTS in cells in absence of CPT | DT40 Tdp1-/- hTDP1 cells, no CPT, ATP luminescence, 48 h | Potency, µM (highest dose often 46.2 µM), for inactives: top-dose activity change, negative = growth inhibition, actives largely listed as inhibitors | actives 15% (n = 420,000) | AID 686978, 2013; further: potency means the concentration at half of the fitted maximal effect; nearly all actives have a fitted effect of over 55% in size
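Luminescent ATP content (CellTiter-Glo) served as the growth readout. Knockout chicken DT40 cells expressing human TDP1 were exposed to compounds without camptothecin for a minimum 48 hr at 37 °C.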
IL-1B inflam inh = blocks inflammasome-driven IL-1 beta release; actives 4.7% (n = 360,000); THP-1 LPS/ATP IL-1B secretion, AlphaLISA, 16 h; hits give low values; activity change, % at 57.5 µM; in the data active means activity change below about -50%; inconclusive means mostly about -30% to -49%
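THP-1 cells pretreated 1 hr with compounds (up to 57.5 uM final), then stimulated with LPS (250 ng/mL final) plus ATP (1.25 mM final); secreted IL-1B measured by AlphaLISA after 16 hr, decreased signal indicating inhibition.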
HT1080NT lethal = kills 2HG-producing HT-1080-NT fibrosarcoma cells. HT-1080-NT fibrosarcoma viability, CellTiter-Glo ATP luminescence, 48 h. actives 1.6% (n = 360,000). Potency, µM (highest dose often 46.1 µM), without a hit: at the highest dose activity, negative = less viability, usual class: cytotoxic;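 further: NT is the 2HG producing partner of a matched IDH1 knockdown line; potency means the concentration at half of the fitted maximal effect; 0% = DMSO-treated cells and -100% = media-only wells without cells; nearly all actives have a fitted effect of over 55% in size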
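750 cells/well, RPMI + 5% FBS; 2 h settle, compound pin-transfer, 48 h at 37 degrees C. CellTiter-Glo 10 min RT, luminescence. Normalized to DMSO and media-only wells.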
* marks the source's active call; other numbers are inactive results; ! = a repeat was not active. A selection: hits, their analogues and other compounds. The true share with any hit is near 19%. Unless noted, the call rests on the fitted dose curve; in most records, active means well fitted curve in the direction sought with a large enough effect; inconclusive means small, poorly fitted or top-dose-only effect, or another doubt; inactive means no such curve, though single readings can be large; an effect the other way counts as inactive or inconclusive. Unless noted, on the % scale 0 is the no-effect control and ±100 the full control effect.

How did O=[N+]([O-])c1cccc(/C=N/N=C\c2ccccc2)c1 do in these assays?
HT1080 IDH1KD tx: 3%; uPA surface inh: 0%; TDP1 cell CPT: 9%; TDP1 cell noCPT: -20%; IL-1B inflam inh: -18; HT1080NT lethal: 7%

Results for CC(=O)c1c(C)[nH]c(C(=O)OCc2csc(CC(=O)Nc3ccccc3C)n2)c1C ?
HT1080 IDH1KD tx: -5%; uPA surface inh: 7%; TDP1 cell CPT: 18µM*; TDP1 cell noCPT: 9.2µM*; IL-1B inflam inh: -11; HT1080NT lethal: -2%

What do the screens show for `COc1ccc(-c2cnc3c(NC(C)=O)cc(-c4ccc(S(C)(=O)=O)cc4)cn23)cc1OC`?
HT1080 IDH1KD tx: 2%; TDP1 cell CPT: inconclusive; TDP1 cell noCPT: 18µM*; IL-1B inflam inh: -26; HT1080NT lethal: -21%

Results for CC(=O)Nc1sc2c(c1C#N)CCC2 ?
HT1080 IDH1KD tx: 7%; uPA surface inh: 0%; TDP1 cell CPT: -1%; TDP1 cell noCPT: -6%; IL-1B inflam inh: 11; HT1080NT lethal: 10%

Results for COc1ccc(C2=NC(C)(C)N(CC(=O)Nc3cccc(C)c3)C2=O)cc1 ?
TDP1 cell CPT: 4.6µM*; TDP1 cell noCPT: 3.7µM*

Results for C[C@H](CO)N1C[C@H](C)[C@@H](CN(C)Cc2ccc(Cl)c(Cl)c2)Oc2c(NC(=O)CCC(F)(F)F)cccc2C1=O ?
HT1080 IDH1KD tx: -14%; uPA surface inh: inconclusive; TDP1 cell CPT: 18µM*; TDP1 cell noCPT: 12µM*; IL-1B inflam inh: -70*; HT1080NT lethal: -24%

Results for O=C(NCC1COc2ccccc2O1)C1CCN(S(=O)(=O)c2ccc(Cl)cc2)CC1 (configuration not stated) ?
HT1080 IDH1KD tx: 0%; uPA surface inh: -13%; TDP1 cell CPT: inconclusive; TDP1 cell noCPT: inconclusive; IL-1B inflam inh: -7; HT1080NT lethal: 1%

What do the screens show for `Cc1ccccc1CN1c2ccccc2-c2nc(SCC(=O)Nc3cc(F)ccc3F)ncc2S1(=O)=O`?
TDP1 cell CPT: inconclusive; TDP1 cell noCPT: 10µM*

How did O=C(c1cc(-c2ccncc2)nc2ccccc12)N1CCN(c2ncccn2)CC1 do in these assays?
HT1080 IDH1KD tx: -6%; uPA surface inh: -7%; TDP1 cell CPT: -11%; TDP1 cell noCPT: inconclusive; IL-1B inflam inh: 22; HT1080NT lethal: -1%

What do the screens show for `Cc1onc(-c2c(F)cccc2Cl)c1C(=O)N1CCCc2ccccc21`?
HT1080 IDH1KD tx: inconclusive; uPA surface inh: -14%; TDP1 cell CPT: inconclusive; TDP1 cell noCPT: 18µM*; IL-1B inflam inh: 17; HT1080NT lethal: inconclusive

How did CCCCNc1nc(-c2ccccc2)c(C(=O)OCC)cc1C#N do in these assays?
HT1080 IDH1KD tx: inconclusive; uPA surface inh: -18%; TDP1 cell CPT: inconclusive; TDP1 cell noCPT: 23µM*; IL-1B inflam inh: 0; HT1080NT lethal: inconclusive

Results for CCCCN(C=O)c1c(CC)nc2ccc(C(=O)NCCCn3ccnc3)cn12 ?
HT1080 IDH1KD tx: 8%; TDP1 cell CPT: -20%; TDP1 cell noCPT: -17%; IL-1B inflam inh: 3; HT1080NT lethal: 21%

How did Cc1nc2ccccc2c(=O)n1/N=C/c1ccc(O)cc1O do in these assays?
HT1080 IDH1KD tx: inconclusive; uPA surface inh: 6%; TDP1 cell CPT: -16%; TDP1 cell noCPT: -7%; IL-1B inflam inh: 75; HT1080NT lethal: -21%

How did CCn1c(C)c(C2=CCN(S(=O)(=O)c3ccc(C)cc3)CC2)c2ccccc21 do in these assays?
HT1080 IDH1KD tx: 15%; uPA surface inh: -5%; TDP1 cell CPT: inconclusive; TDP1 cell noCPT: 18µM*; IL-1B inflam inh: -6; HT1080NT lethal: 6%

Results for Cc1nc(=O)c(-c2ccccc2)c(C)n1-c1ccccc1 ?
HT1080 IDH1KD tx: 1%; uPA surface inh: -9%; TDP1 cell CPT: 4%; TDP1 cell noCPT: 21%; IL-1B inflam inh: 10; HT1080NT lethal: -5%

Results for CCN(CC)CCCNC(=O)c1cnc(SC)nc1-c1ccccc1 ?
TDP1 cell CPT: -3%; TDP1 cell noCPT: 3%

How did COc1ccc(CSCC(=O)Nc2ccccc2)cc1[N+](=O)[O-] do in these assays?
HT1080 IDH1KD tx: -4%; uPA surface inh: -1%; TDP1 cell CPT: 2%; TDP1 cell noCPT: 1%; IL-1B inflam inh: 27; HT1080NT lethal: -3%

Results for CN1CCN(C(=O)CSc2nc(-c3ccncc3)ccc2C#N)CC1 ?
HT1080 IDH1KD tx: 0%; uPA surface inh: -1%; TDP1 cell CPT: 16%; TDP1 cell noCPT: -2%; IL-1B inflam inh: -61*; HT1080NT lethal: 2%

How did COc1cc2c(NC3CCN(C)CC3)nc(N3CCCN(C)CC3)nc2cc1OCCCCCN(C)C do in these assays?
TDP1 cell CPT: 11µM*; TDP1 cell noCPT: 14µM*

Results for CNc1ncnc2c1ncn2[C@H]1CN(Cc2ccncc2)C[C@@H](CO)O1 ?
HT1080 IDH1KD tx: 2%; TDP1 cell CPT: 6%; TDP1 cell noCPT: 21%; IL-1B inflam inh: 40; HT1080NT lethal: 7%

How did CC(=O)c1cccc([N+](=O)[O-])c1 do in these assays?
HT1080 IDH1KD tx: 16%; uPA surface inh: 15%; TDP1 cell CPT: 3%; TDP1 cell noCPT: 6%; IL-1B inflam inh: 5; HT1080NT lethal: 3%

What do the screens show for `C=C(C)COc1ccc(-c2n[nH]c(C)c2-c2ccc(OC)c(OC)c2)c(O)c1`?
HT1080 IDH1KD tx: 1.5µM*; uPA surface inh: 2%; TDP1 cell CPT: 3.7µM*; TDP1 cell noCPT: 2.6µM*; IL-1B inflam inh: 4; HT1080NT lethal: 4.1µM*

What do the screens show for `COc1cc(CNc2ccc(O)cc2)cc(Br)c1OCc1ccccc1F`?
HT1080 IDH1KD tx: inconclusive; uPA surface inh: -3%; TDP1 cell CPT: 16µM*; TDP1 cell noCPT: inconclusive; IL-1B inflam inh: -1; HT1080NT lethal: inconclusive

What do the screens show for `O=[N+]([O-])c1ccc(N=Nc2ncc[nH]2)cc1`?
HT1080 IDH1KD tx: 6.5µM*; uPA surface inh: inconclusive; TDP1 cell CPT: 0.92µM*; TDP1 cell noCPT: 0.73µM*; IL-1B inflam inh: -110*; HT1080NT lethal: 18µM*

What do the screens show for `N#Cc1c(NC(=S)NC(=O)c2ccccc2)sc2c1CCCC2`?
HT1080 IDH1KD tx: 2%; uPA surface inh: -3%; TDP1 cell CPT: inconclusive; TDP1 cell noCPT: inconclusive; IL-1B inflam inh: 2; HT1080NT lethal: 8%
